Measurements as given in PubChem BioAssay AID624304 (Sanford-Burnham Center for Chemical Genomics, 2012).
The campaign covered roughly 360,000 compounds. About 1,800 (0.5%) were called active. Shown is part of a subset that was picked to be rich in actives. Unmarked numbers belong to inactive results.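 The calls were made as follows: active = interference check ratio from 0.5 to 1.5 plus GFP to RFP signal ratio inhibition reaching or exceeding a fixed threshold (cut at about 30% in these data, passing the limit was not always enough); inactive = the rest.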

assay: suppressors of acrylamide-induced Pgst-4::GFP reporter in worms, primary screen, SKN-1 inhibitor project, whole organism, uHTS, GFP/RFP fluorescence ratio, strain VP596 (AID 624304); settings: C. elegans VP596 Pgst-4::GFP/RFP ratio, 24 h, at 21.8 µM, stronger effect = higher value

Row | SMILES | inhibition
1 | Cc1nn(CC#N)c(=O)n1N(C)c1ncc(C(F)(F)F)cc1Cl | -3.68%
2 | COc1ccc(C(C#N)(CC(=O)O)c2cnccn2)cc1OC (centres undefined) | 7.82%
3 | COc1cccc(NC(=O)C2C(c3ccccc3)C2(Cl)Cl)c1 (centres undefined) | -10.4%
4 | COc1ccc(C)cc1NC(=O)c1[nH]c(C)c(C(C)=O)c1C | -2.27%
5 | CCCCn1ccnc1C(=O)c1cccc(S(=O)(=O)N2c3ccccc3CC2C)c1 (centres undefined) | 41.7% (active)
6 | O=[N+]([O-])c1cc([N+](=O)[O-])c(Oc2cc(F)cc(F)c2F)cc1NN1CCCCC1 | 15.8%
7 | CCCNC(=O)C1(C)CCN1C(=O)Cc1ccc(-c2ccccc2)cc1 (centres undefined) | -5.8%
8 | COc1cc(OC)cc(C(=O)OCC(=O)Nc2sccc2C(N)=O)c1 | 0.966%
9 | Cc1ccc(Sc2cc(N3CCOCC3)nc(-c3ccccc3)n2)cc1 | 7.71%
10 | C=CCC[C@H](Cc1ccc(F)cc1)C(=O)OC[C@@H](Cc1c[nH]c2ccccc12)NC(=O)[C@H](CC=C)CC(=O)N[C@H](CO)Cc1ccccc1 | 1.71%
11 | CC(C)C(=O)Nc1c(C(=O)c2ccc(F)cc2)oc2ccccc12 | 19.7%
12 | N#C/C(=C/c1ccc(Cl)cc1)NC(=O)c1ccccc1 | -13.8%
13 | CN(C)/C=N/c1cc(=O)n(C)c(=O)n1CC1CC1 | 8.63%
14 | Cc1nc2ncnn2c(C)c1CCC(=O)N1CCN(C(=O)c2ccco2)CC1 | -8.68%
15 | COCCNC(=O)c1ccc(-n2c(SCc3cccnc3)nc3ccccc3c2=O)cc1 | 7.94%
16 | CC1CCN(c2oc(-c3ccccc3F)nc2C#N)CC1 | 35.4% (active)
17 | COC(=O)CCCC1=CC2=CC(=O)C(C)(OC(=O)c3cccs3)C(=O)C2=CN1CC(C)C (centres undefined) | 41% (active)
18 | O=C(CCS(=O)(=O)c1cccc2nsnc12)N1CCN(c2ccccc2F)CC1 | 47.3% (active)
19 | O=C(NC(=S)Nc1ccc(Cl)c(C(=O)O)c1)c1cncc(Br)c1 | -0.232%
20 | Cc1onc(-c2ccccc2Cl)c1C(=O)N(Cc1ccc(N(C)C)cc1)C(C)C | -21.5%
21 | CC1(C)Cc2ccccc2-c2nnc(-c3cccc(O)c3)n21 | 27.7%
22 | CN1OC[C@@H]2CN(C(=O)c3ccc(-c4ccccc4)cc3)[C@H](c3ccc(-c4cccc(F)c4)cc3)C[C@@H]21 | -1.35%
23 | CCCNC(=O)C1(C)CCN(C(=O)c2ccccc2OC(F)(F)F)C1 (centres undefined) | -0.325%
24 | CCC(C)NC(=O)c1ccccc1NC(=O)c1ccccc1N(C)S(C)(=O)=O (centres undefined) | -2.01%
25 | COc1cc2[nH]c(=S)n(CCN3CCCCC3C)c(=O)c2cc1OC (centres undefined) | 56.1% (active)

Row | SMILES | inhibition
26 | Cc1oc(-c2cccc(Cl)c2)[n+]([O-])c1C | 20.3%
27 | CC1Cc2ccccc2N1C(=O)CSc1nc2ccccc2o1 (centres undefined) | 30.1% (active)
28 | O=C(/C=C/c1ccco1)Nc1ccc(Oc2ccccc2)cc1 | 48.8% (active)
29 | COc1ccc(C(=O)N/N=C(\C)CC(=O)Nc2ccc(Cl)cn2)cc1 | 3.73%
30 | O=C1/C(=C/c2cccs2)CCC1C1CCCC1 (centres undefined) | 41.6% (active)
31 | CCOC(=O)/C=C/c1ccc(C(F)(F)F)cc1S(=O)(=O)NC(C)(C)C | 3.66%
32 | Clc1ccc(C[n+]2cc(-c3ccc(Cl)cc3)n3c2CCC3)cc1 | 0.364%
33 | Clc1ccc(Cc2nnc(-c3cccs3)o2)cc1 | -1.16%
34 | COC(=O)CCCC1=CC2=C(c3ccccc3)C(=O)C(C)(OC(=O)C3CCCC3)C(=O)C2=CN1c1ccc(OC)cc1 (centres undefined) | -4%
35 | O=C(NCc1ccco1)C1(c2ccc(Cl)cc2)CCCC1 | -1.05%
36 | Cc1ccnc(SCCn2c(Br)nc3c2c(=O)[nH]c(=O)n3C)n1 | -9.02%
37 | COc1cccc(-c2cc3nc(NCc4ccccc4OC)n(C)c(=O)c3s2)c1 | -2.32%
38 | O=C(NCCC1=CCCCC1)c1ccc(Cl)c([N+](=O)[O-])c1 | 7.85%
39 | CCO[C@@H]1OC(C(=O)NCc2nc3ccccc3[nH]2)=C[C@H](C2CCCCC2)[C@H]1CCCO | 7.19%
40 | CCN(CC)C(=O)CSc1nc2ccccc2o1 | 0.512%
41 | O=C(Nc1ccc(-n2cccn2)cc1)C1CCN(Cc2ccsc2)CC1 | -1.22%
42 | Clc1ccc(-c2csc(-c3ccncc3)n2)cc1 | 73.1% (active)
43 | N=c1c2c(-c3ccccc3)c(-c3ccccc3)n(Cc3ccccc3)c2ncn1CCCO | 36.6% (active)
44 | CC1(C(=O)NS(=O)(=O)c2cccs2)CCN1C(=O)Cc1ccc(-c2ccccc2)cc1 (centres undefined) | 35.1% (active)
45 | Cc1ccc(-c2ccc(CN3C(C(C)C)C(=O)N(Cc4cn(CCC5OCCO5)nn4)CCS3(=O)=O)cc2)cc1 (centres undefined) | 12.6%
46 | Fc1cccc(CSc2nnc3ccc(-c4ccncc4)nn23)c1 | -27.4%
47 | COc1ccnc2c1c(=O)n(Cc1cccc(F)c1)c(=O)n2C | 13.9%
48 | CC(=O)c1cccc(NC(=O)N2CCCC2C(=O)NCCc2ccccc2)c1 (centres undefined) | 23.5%
49 | CCNc1nc(NC(C)C)nc(N2CC(=O)N(CC(=O)OCC)C2=N)n1 | 3.01%
